Structures are written as SMILES. Results with a measured potency or affinity are listed apart. The source made the active and inactive calls. The rule behind the calls is not given here.

This test in a line: PhoP regulon inhibitors in Salmonella Typhi, late-stage follow-up, GFP fluorescence, round 4, purified and synthesized compounds (AID 449743). As to conditions: Salmonella Typhi PhoP-promoter GFP reporter, 4 h; series mostly up to 150 µM.
In the case of `CN1CCN(C(=S)NCc2ccc(Cl)cc2)CC1`, the molecule was classed as inactive. To `FC(F)(F)c1ccccc1NC(=S)NCc1ccc(Cl)cc1` belongs “inactive”.

For the molecule `S=C(NCc1ccc(Cl)cc1)Nc1ccccn1`, the call was inactive. As for `O=C(Nc1ccc(Cl)cc1)N1CCCN(Cc2cccc(Br)c2)C1`, the entry is “inactive”.

Turning to `S=C(NCc1ccccc1)NCc1ccc(Cl)cc1`, the outcome was inactive.

For the molecule `S=C(NCc1ccc(Cl)cc1)Nc1ccncn1`, the molecule was classed as inactive.

Turning to `Cc1ccccc1NC(=O)N1CCCN(Cc2ccccc2F)C1`, the molecule was called inactive. As for `O=C(Nc1ccc(Cl)cc1)N1CCN(Cc2ccccc2F)C1`, the entry is “inactive”; as for `S=C(NCc1ccc(Cl)cc1)Nc1ccccc1I`, “inactive”; as for `O=C(NC1CCCCC1)N1CCCN(Cc2ccccc2F)C1`, “inactive”. As for `S=C(NCc1ccc(Cl)cc1)Nc1ccc(I)cc1`, the molecule was called inactive.

Take `S=C(NCc1ccc(Cl)cc1)NC1CCOCC1`: the molecule was called inactive. As for `S=C(NCc1ccc(Cl)cc1)Nc1ccccc1Br`, the entry is “inactive”.

On to `N#Cc1ccc(CN2CCCN(C(=O)Nc3ccc(Cl)cc3)C2)cc1`, for which the outcome was inactive. To `O=C(Nc1ccc(Cl)cc1)N1CCCN(Cc2cccc(F)c2)C1` belongs “inactive”; to `S=C(NCc1ccc(Cl)cc1)NC1CCCCC1`, “inactive”; to `FC(F)(F)c1ccc(NC(=S)NCc2ccc(Cl)cc2)cc1`, “inactive”. As for `S=C(NCc1ccc(Cl)cc1)Nc1cccc(Br)c1`, the entry is “inactive”; as for `S=C(NCc1ccc(Cl)cc1)NN1CCOCC1`, “inactive”.

The values above are taken from PubChem BioAssay AID449743 (Southern Research Specialized Biocontainment Screening …, 2010).
